We go through 37 sequences from doi:10.1101/2024.03.05.583629.

The experiment concerns the target pT7_6His-AlfaTag-HOXD13 (human, UniProt P35453 263-343). Briefly: PADIT-seq. Conditions: dsDNA, one strand shown.

Sequence of pT7_6His-AlfaTag-HOXD13 (P35453 263-343): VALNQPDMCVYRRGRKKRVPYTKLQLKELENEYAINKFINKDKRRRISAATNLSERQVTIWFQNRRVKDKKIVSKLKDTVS

For the sequence “CTCGAGGATATCAAGATCTGGCCTCGGCGTTTTATAGGGAACCTCTAGCTAGCCGACTCACTATAGGGATAATCGCCCTGAGCAAAGACC”, the binding signal stood at 3.33 ± 0.0804 log2FC.

As to “CTCGAGGATATCAAGATCTGGCCTCGGCTTTTTAACTGGAACCTCTAGCTAGCCGACTCACTATAGGGATAATCGCCCTGAGCAAAGACC”, the binding signal is 1.56 ± 0.107 log2FC. In the case of “CTCGAGGATATCAAGATCTGGCCTCGGCTATCCACGCGGAACCTCTAGCTAGCCGACTCACTATAGGGATAATCGCCCTGAGCAAAGACC”, the binding signal was -1.03 ± 0.113 log2FC. With “CTCGAGGATATCAAGATCTGGCCTCGGCATTTTATGGGGAACCTCTAGCTAGCCGACTCACTATAGGGATAATCGCCCTGAGCAAAGACC”, the binding signal came out at 3.25 ± 0.0762 log2FC.

“CTCGAGGATATCAAGATCTGGCCTCGGCGTTTTACGAGGAACCTCTAGCTAGCCGACTCACTATAGGGATAATCGCCCTGAGCAAAGACC” displayed a binding signal of 3.47 ± 0.133 log2FC. As for “CTCGAGGATATCAAGATCTGGCCTCGGCATTTTACGCGGAACCTCTAGCTAGCCGACTCACTATAGGGATAATCGCCCTGAGCAAAGACC”, the binding signal was 2.16 ± 0.0812 log2FC. The sequence “CTCGAGGATATCAAGATCTGGCCTCGGCGTTTTACGTGGAACCTCTAGCTAGCCGACTCACTATAGGGATAATCGCCCTGAGCAAAGACC” returned a binding signal of 2.36 ± 0.0852 log2FC. Then “CTCGAGGATATCAAGATCTGGCCTCGGCGAAATAAAAGGAACCTCTAGCTAGCCGACTCACTATAGGGATAATCGCCCTGAGCAAAGACC”, with 1.47 ± 0.0776 log2FC; and “CTCGAGGATATCAAGATCTGGCCTCGGCGTTTTACTCGGAACCTCTAGCTAGCCGACTCACTATAGGGATAATCGCCCTGAGCAAAGACC”, with 0.701 ± 0.0889 log2FC; and “CTCGAGGATATCAAGATCTGGCCTCGGCGTTTTACCCGGAACCTCTAGCTAGCCGACTCACTATAGGGATAATCGCCCTGAGCAAAGACC”, with -0.0427 ± 0.101 log2FC. For the sequence “CTCGAGGATATCAAGATCTGGCCTCGGCGCCGTAAAAGGAACCTCTAGCTAGCCGACTCACTATAGGGATAATCGCCCTGAGCAAAGACC”, the binding signal was found to be 1.76 ± 0.0756 log2FC. As to “CTCGAGGATATCAAGATCTGGCCTCGGCATTTTACCAGGAACCTCTAGCTAGCCGACTCACTATAGGGATAATCGCCCTGAGCAAAGACC”, the binding signal is 0.505 ± 0.0919 log2FC. In turn, “CTCGAGGATATCAAGATCTGGCCTCGGCGTTTTAGAGGGAACCTCTAGCTAGCCGACTCACTATAGGGATAATCGCCCTGAGCAAAGACC” registered a binding signal of 1.24 ± 0.114 log2FC. For “CTCGAGGATATCAAGATCTGGCCTCGGCCATTTAAAAGGAACCTCTAGCTAGCCGACTCACTATAGGGATAATCGCCCTGAGCAAAGACC”, the binding signal is 2.3 ± 0.0841 log2FC. Turning to “CTCGAGGATATCAAGATCTGGCCTCGGCTTTTTACTTGGAACCTCTAGCTAGCCGACTCACTATAGGGATAATCGCCCTGAGCAAAGACC”, the binding signal is 1.32 ± 0.0895 log2FC. With “CTCGAGGATATCAAGATCTGGCCTCGGCCTTTTAGTCGGAACCTCTAGCTAGCCGACTCACTATAGGGATAATCGCCCTGAGCAAAGACC”, the binding signal is -0.369 ± 0.0988 log2FC. In turn, “CTCGAGGATATCAAGATCTGGCCTCGGCGTTTTATGAGGAACCTCTAGCTAGCCGACTCACTATAGGGATAATCGCCCTGAGCAAAGACC” gave a binding signal of 3.28 ± 0.127 log2FC. The sequence “CTCGAGGATATCAAGATCTGGCCTCGGCTCATTAAAAGGAACCTCTAGCTAGCCGACTCACTATAGGGATAATCGCCCTGAGCAAAGACC” had a binding signal of 2.97 ± 0.0761 log2FC. “CTCGAGGATATCAAGATCTGGCCTCGGCCGCCCATATGGAACCTCTAGCTAGCCGACTCACTATAGGGATAATCGCCCTGAGCAAAGACC” had a binding signal of -0.841 ± 0.12 log2FC. Then “CTCGAGGATATCAAGATCTGGCCTCGGCGTTTTATGGGGAACCTCTAGCTAGCCGACTCACTATAGGGATAATCGCCCTGAGCAAAGACC”, with 3.21 ± 0.0773 log2FC; and “CTCGAGGATATCAAGATCTGGCCTCGGCCTTTTAACCGGAACCTCTAGCTAGCCGACTCACTATAGGGATAATCGCCCTGAGCAAAGACC”, with 1.24 ± 0.0724 log2FC; and “CTCGAGGATATCAAGATCTGGCCTCGGCAGGGTAAAAGGAACCTCTAGCTAGCCGACTCACTATAGGGATAATCGCCCTGAGCAAAGACC”, with -0.13 ± 0.081 log2FC. “CTCGAGGATATCAAGATCTGGCCTCGGCCGAGTAAAAGGAACCTCTAGCTAGCCGACTCACTATAGGGATAATCGCCCTGAGCAAAGACC” registered a binding signal of 0.186 ± 0.114 log2FC. As for “CTCGAGGATATCAAGATCTGGCCTCGGCCTTTTAAGCGGAACCTCTAGCTAGCCGACTCACTATAGGGATAATCGCCCTGAGCAAAGACC”, the binding signal turned out to be 0.916 ± 0.0855 log2FC. Take “CTCGAGGATATCAAGATCTGGCCTCGGCGCGGGAGCGGGAACCTCTAGCTAGCCGACTCACTATAGGGATAATCGCCCTGAGCAAAGACC”: the binding signal is -0.635 ± 0.137 log2FC.

For the sequence “CTCGAGGATATCAAGATCTGGCCTCGGCGCGCGCGCGGGAACCTCTAGCTAGCCGACTCACTATAGGGATAATCGCCCTGAGCAAAGACC”, the binding signal was -1.01 ± 0.148 log2FC. The sequence “CTCGAGGATATCAAGATCTGGCCTCGGCACCCCACGCGGAACCTCTAGCTAGCCGACTCACTATAGGGATAATCGCCCTGAGCAAAGACC” displayed a binding signal of -1.03 ± 0.136 log2FC.

For “CTCGAGGATATCAAGATCTGGCCTCGGCATTTTAGATGGAACCTCTAGCTAGCCGACTCACTATAGGGATAATCGCCCTGAGCAAAGACC”, the binding signal stood at 0.542 ± 0.096 log2FC. Take “CTCGAGGATATCAAGATCTGGCCTCGGCTTTTTAAACGGAACCTCTAGCTAGCCGACTCACTATAGGGATAATCGCCCTGAGCAAAGACC”: the binding signal was 1.28 ± 0.101 log2FC. As to “CTCGAGGATATCAAGATCTGGCCTCGGCGTGTTAAAAGGAACCTCTAGCTAGCCGACTCACTATAGGGATAATCGCCCTGAGCAAAGACC”, the binding signal is 1.46 ± 0.0736 log2FC.

In the case of “CTCGAGGATATCAAGATCTGGCCTCGGCCGCCCAGTCGGAACCTCTAGCTAGCCGACTCACTATAGGGATAATCGCCCTGAGCAAAGACC”, the binding signal is -0.955 ± 0.134 log2FC. The sequence “CTCGAGGATATCAAGATCTGGCCTCGGCTTTGTAAAAGGAACCTCTAGCTAGCCGACTCACTATAGGGATAATCGCCCTGAGCAAAGACC” had a binding signal of 1.2 ± 0.0832 log2FC. “CTCGAGGATATCAAGATCTGGCCTCGGCCTTTTATCAGGAACCTCTAGCTAGCCGACTCACTATAGGGATAATCGCCCTGAGCAAAGACC”: the binding signal turned out to be 2.19 ± 0.0738 log2FC. The sequence “CTCGAGGATATCAAGATCTGGCCTCGGCATCATAAAAGGAACCTCTAGCTAGCCGACTCACTATAGGGATAATCGCCCTGAGCAAAGACC” came in with a binding signal of 2.56 ± 0.0828 log2FC. Turning to “CTCGAGGATATCAAGATCTGGCCTCGGCTTTTTATTCGGAACCTCTAGCTAGCCGACTCACTATAGGGATAATCGCCCTGAGCAAAGACC”, the binding signal was 1.86 ± 0.0775 log2FC. “CTCGAGGATATCAAGATCTGGCCTCGGCCAAATAAAAGGAACCTCTAGCTAGCCGACTCACTATAGGGATAATCGCCCTGAGCAAAGACC” displayed a binding signal of 2.65 ± 0.0828 log2FC. In turn, “CTCGAGGATATCAAGATCTGGCCTCGGCTAGGTAAAAGGAACCTCTAGCTAGCCGACTCACTATAGGGATAATCGCCCTGAGCAAAGACC” returned a binding signal of -0.394 ± 0.106 log2FC.
